Assay results from PubChem BioAssay.
A number with no mark means an inactive call. For some of these results: Measured potencies and affinities stand elsewhere. The source made the active and inactive calls.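 Rule for the calls, unless noted: active = primary screen activator hit with a dose response curve and TRPC4 channel activation at any tested dose; inactive = no activation, no dose response, or not a primary hit.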

What was measured:
[1] = tested on: TRPC4 beta (transient receptor potential cation channel C4), mouse; assay: activators of mouse TRPC4 channel, confirmation, cell-based, Fluo4 calcium, HEK293 TRPC4beta/mu-opioid, duplicates, 10 µM (AID 2426;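 active = fluorescence ratio normalized to control raised more than 50% in primary screen plus both repeat runs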); settings: Fluo4 calcium fluorescence, at 10 µM; active compounds read high
[2] = tested on: transient receptor potential cation channel C4 beta (TRPC4), mouse; assay: activators of mouse TRPC4 channel, confirmation, cell-based, second round, Fluo4, HEK293 TRPC4beta/mu-opioid, 1 µM (AID 2461;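 active = primary screen active and over 50% activation in each of two duplicate runs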); settings: Fluo4 calcium fluorescence, at 1 µM; active compounds read high
[3] = tested on: TRPC4 (transient receptor potential cation channel C4 beta), mouse; assay: positive allosteric modulators of mouse TRPC4, confirmation, cell-based, second round, Fluo-4, HEK293 TRPC4beta/mu-opioid, 1 µM (AID 2554;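 active = primary screen hit whose fluorescence ratio, in both repeats, exceeds the weak agonist control mean by 3 SD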); settings: DAMGO EC20, Fluo-4 calcium flux, at 1 µM; active compounds read high
[4] = tested on: TRPC4 beta (transient receptor potential cation channel C4), mouse; assay: positive allosteric modulators of mouse TRPC4, confirmation, cell-based, Fluo-4, HEK293 TRPC4beta/mu-opioid (AID 2555;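 active = primary screen hit whose calcium fluorescence ratio, in both repeats, exceeds the weak agonist control mean by 3 SD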); settings: DAMGO EC20, Fluo-4 calcium flux, at 10 µM; active compounds read high
[5] = molecular target: Short transient receptor potential channel 4 (Mus musculus) (UniProt Q9QUQ5); assay: inhibitors of mouse TRPC4 channel, confirmation, cell-based, Fluo4, HEK293 TRPC4beta/mu-opioid (AID 2636;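 active = calcium signal cut by more than 3 SD below the full-agonist control yet still positive, in both repeats and the earlier primary screen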); settings: DAMGO, Fluo4 calcium flux, at 10 µM; active compounds read high
Sequence of Short transient receptor potential channel 4 (Mus musculus) (Q9QUQ5 whole entry, looked up): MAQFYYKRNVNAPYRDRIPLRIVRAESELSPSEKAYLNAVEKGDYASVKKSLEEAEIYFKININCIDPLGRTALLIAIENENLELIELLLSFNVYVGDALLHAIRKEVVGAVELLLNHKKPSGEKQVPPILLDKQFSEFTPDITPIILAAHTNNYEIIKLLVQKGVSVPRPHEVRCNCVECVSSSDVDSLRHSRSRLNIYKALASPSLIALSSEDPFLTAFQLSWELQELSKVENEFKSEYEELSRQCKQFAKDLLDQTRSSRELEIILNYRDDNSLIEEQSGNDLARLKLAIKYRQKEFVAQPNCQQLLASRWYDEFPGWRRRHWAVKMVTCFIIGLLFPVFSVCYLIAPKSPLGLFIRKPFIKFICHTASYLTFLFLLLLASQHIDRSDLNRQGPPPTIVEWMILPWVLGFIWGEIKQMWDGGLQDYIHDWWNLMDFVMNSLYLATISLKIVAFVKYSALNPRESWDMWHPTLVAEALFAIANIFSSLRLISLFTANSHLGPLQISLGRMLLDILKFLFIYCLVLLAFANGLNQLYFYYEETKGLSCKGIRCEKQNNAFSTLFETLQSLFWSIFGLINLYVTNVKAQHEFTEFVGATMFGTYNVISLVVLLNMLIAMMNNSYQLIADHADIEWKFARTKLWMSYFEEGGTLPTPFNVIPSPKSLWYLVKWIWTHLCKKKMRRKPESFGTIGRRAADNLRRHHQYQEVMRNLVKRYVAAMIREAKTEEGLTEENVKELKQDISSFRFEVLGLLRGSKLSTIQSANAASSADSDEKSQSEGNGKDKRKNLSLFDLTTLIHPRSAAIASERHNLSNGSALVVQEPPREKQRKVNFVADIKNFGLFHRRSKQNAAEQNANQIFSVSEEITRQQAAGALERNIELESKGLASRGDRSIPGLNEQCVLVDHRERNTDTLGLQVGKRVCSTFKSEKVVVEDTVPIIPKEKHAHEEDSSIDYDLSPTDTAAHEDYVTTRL

[6] = molecular target: Short transient receptor potential channel 4 (Mus musculus) (UniProt Q9QUQ5); assay: inhibitors of mouse TRPC4 channel, confirmation, cell-based, second round, Fluo4, HEK293 TRPC4beta/mu-opioid, 1 µM (AID 2637;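 active = calcium signal ratio cut to more than 3 SD under the fully stimulated control mean yet still positive, in both repeats and the primary screen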;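 for inhibition: percent of integrated ratio relative to wells lacking test compound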); settings: Fluo4 calcium flux, DAMGO, at 1 µM; active compounds read high
[7] = molecular target: Short transient receptor potential channel 4 (Mus musculus) (UniProt Q9QUQ5); assay: mouse TRPC4 channel activators, dose response, cell-based, HEK293 TRPC4/mu-opioid, Fluo-4 calcium (AID 434937)
[8] = molecular target: Short transient receptor potential channel 4 (Mus musculus) (UniProt Q9QUQ5); assay: TRPC4 positive allosteric modulators, dose response, cell-based, HEK293 TRPC4/mu-opioid, Fluo-4 calcium, EC20 DAMGO (AID 434941;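 active = earlier screen potentiator hit that boosts the TRPC4 ion channel at some dose, with a dose response; inactive = no potentiation, no dose response, or not a prior hit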;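 note: calcium entry triggered by an EC20 dose of DAMGO at the co-expressed mu-opioid receptor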)
[9] = molecular target: Short transient receptor potential channel 4 (Mus musculus) (UniProt Q9QUQ5); assay: mouse TRPC4 channel inhibitors, dose response, cell-based, HEK293 TRPC4/mu-opioid, Fluo-4 calcium (AID 434942;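 active = primary screen inhibitor hit that blocks the TRPC4 channel at some tested dose, yielding a dose curve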)
[10] = molecular target: Short transient receptor potential channel 6 (Mus musculus) (UniProt Q61143); assay: inhibition of mouse TRPC6 channel, confirmation, selectivity assay for TRPC4 inhibitor project, cell-based, HEK293, membrane potential dye, duplicate (AID 434948;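 active = active in primary screen and both duplicates, each dropping signal beyond three positive-control SD with fluorescence still positive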); settings: HEK293 TRPC6, membrane potential dye fluorescence, at 10 µM, stimulated with maximal-effect acetylcholine; active compounds read high
Sequence of Short transient receptor potential channel 6 (Mus musculus) (Q61143 whole entry, looked up): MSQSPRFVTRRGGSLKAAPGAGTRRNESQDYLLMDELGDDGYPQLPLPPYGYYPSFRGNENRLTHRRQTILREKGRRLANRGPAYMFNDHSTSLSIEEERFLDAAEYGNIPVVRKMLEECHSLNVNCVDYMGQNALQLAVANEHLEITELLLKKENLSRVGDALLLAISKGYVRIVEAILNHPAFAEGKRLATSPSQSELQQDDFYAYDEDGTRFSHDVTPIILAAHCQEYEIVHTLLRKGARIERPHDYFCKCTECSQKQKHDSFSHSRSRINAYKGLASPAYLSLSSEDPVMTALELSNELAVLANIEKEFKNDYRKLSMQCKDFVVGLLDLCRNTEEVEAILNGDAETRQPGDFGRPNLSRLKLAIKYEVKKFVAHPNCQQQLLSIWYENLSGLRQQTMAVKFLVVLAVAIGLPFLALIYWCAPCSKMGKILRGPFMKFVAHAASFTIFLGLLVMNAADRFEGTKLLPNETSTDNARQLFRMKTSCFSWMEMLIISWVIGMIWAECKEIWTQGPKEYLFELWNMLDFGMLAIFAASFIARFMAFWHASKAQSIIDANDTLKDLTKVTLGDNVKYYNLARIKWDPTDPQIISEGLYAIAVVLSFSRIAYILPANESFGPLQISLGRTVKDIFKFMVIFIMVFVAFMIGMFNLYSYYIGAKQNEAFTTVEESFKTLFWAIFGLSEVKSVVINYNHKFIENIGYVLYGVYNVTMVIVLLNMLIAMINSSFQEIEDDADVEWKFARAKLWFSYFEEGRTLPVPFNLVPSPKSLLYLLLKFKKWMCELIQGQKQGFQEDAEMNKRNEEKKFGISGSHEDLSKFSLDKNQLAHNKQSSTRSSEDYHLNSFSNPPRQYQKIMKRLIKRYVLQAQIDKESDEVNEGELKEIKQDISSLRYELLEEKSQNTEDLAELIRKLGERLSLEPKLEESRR

[11] = molecular target: Short transient receptor potential channel 6 (Mus musculus) (UniProt Q61143); assay: activation of mouse TRPC6 channel, confirmation, selectivity assay for TRPC4 activator project, cell-based, HEK293, membrane potential dye, duplicate (AID 434950;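 active = membrane potential signal rise above negative control mean plus 3 SD in both duplicates, also active in the earlier TRPC4 screen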); settings: HEK293 TRPC6, membrane potential fluorescence, at 10 µM; active compounds read high
[12] = molecular target: Short transient receptor potential channel 6 (Mus musculus) (UniProt Q61143); assay: TRPC6 potentiation by TRPC4 potentiator hits, confirmation, selectivity assay for TRPC4 potentiator project, HEK293 cells, membrane potential dye, duplicate (AID 434952;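 active = compound raising the membrane signal above positive-control mean plus 3 SD in both repeats, and a primary screen hit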); settings: HEK293 TRPC6, membrane potential dye fluorescence, at 10 µM, maximal acetylcholine added after compound; active compounds read high
[13] = molecular target: Short transient receptor potential channel 4 (Mus musculus) (UniProt Q9QUQ5); assay: calcium flux activators in TRPC4/5HT1a cells, counter-screen for TRPC4 activator project, cell-based, second counter screen, HEK293 TRPC4/5HT1a, Fluo-4 (AID 434977;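 active = calcium signal rise above buffer-control mean plus 5 SD in both duplicates, and also a hit in the primary screen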); settings: Fluo-4 calcium flux, at 10 µM; active compounds read high
[14] = calcium flux inhibitors in TRPC4/5HT1a cells, confirmation, counter-screen for TRPC4 inhibitor project, cell-based, second counter screen, HEK293 TRPC4/5HT1a, Fluo-4 (AID 434978;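 active = primary screen active whose calcium signal fell more than 3 SD beyond the full-serotonin control mean in both duplicate plates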;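 for outcome: serotonin given first at submaximal then at maximal dose after compound preincubation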); settings: Fluo-4 calcium flux, at 10 µM, serotonin added to trigger calcium flux; active compounds read high
[15] = tested on: TRPC4 (mouse), co-expressed with 5HT1a in HEK293; assay: calcium flux potentiators in TRPC4/5HT1a cells, confirmation, counter-screen for TRPC4 potentiator project, cell-based, second counter screen, HEK293 TRPC4/5HT1a, Fluo-4 (AID 434979;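 active = signal rise over 3 SD above mean of control wells given weak agonist, in both repeats and first screen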); settings: Fluo-4 calcium flux, at 10 µM, serotonin added at its EC20 dose; active compounds read high
[16] = calcium flux activation in mu-opioid HEK293 cells, confirmation, counter-screen for TRPC4 activator project, cell-based, HEK293 mu-opioid receptor line (AID 449723;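 active = hit in primary screen, with calcium signal over 5 SD above buffer well mean in both duplicates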;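 note: counter screen cells carry the mu-opioid receptor alone and lack TRPC4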); settings: Fluo-4 calcium fluorescence, at 10 µM; active compounds read high
[17] = calcium flux enhancement in mu-opioid HEK293 cells, confirmation, counter-screen for TRPC4 allosteric potentiator project, cell-based, HEK293 mu-opioid receptor line (AID 449724;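 active = calcium signal rise more than 3 SD above the low-dose agonist control mean, in both duplicate plates and the primary screen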); settings: Fluo-4 calcium flux, at 10 µM, compound added before EC20 DAMGO stimulus; active compounds read high

Compound: O=C(CN1CCCN(S(=O)(=O)c2ccc(F)cc2)CC1)Nc1ccccc1Br
- outcome [1]: inactive
- outcome [2]: inactive
- outcome [3]: inactive
- outcome [4]: inactive
- inhibition [5]: 70% (active)
- outcome [6]: inactive
- outcome [7]: inactive
- outcome [8]: inactive
- outcome [9]: inactive
- outcome [10]: inactive
- outcome [11]: inactive
- outcome [12]: inactive
- outcome [13]: inactive
- outcome [14]: inactive
- outcome [15]: inactive
- outcome [16]: inactive
- outcome [17]: inactive

Compound: CC1CCc2c(C(=O)N3CCN(S(=O)(=O)c4cccs4)CC3)csc2C1 (stereo not drawn)
- outcome [1]: inactive
- outcome [2]: inactive
- outcome [3]: inactive
- potentiation [4]: 22% (active)
- outcome [5]: inactive
- outcome [6]: inactive
- outcome [7]: inactive
- outcome [8]: inactive
- outcome [9]: inactive
- outcome [10]: inactive
- outcome [11]: inactive
- outcome [12]: inactive
- outcome [13]: inactive
- outcome [14]: inactive
- outcome [15]: inactive
- outcome [16]: inactive
- outcome [17]: inactive

Compound: Cc1ccc(C2N(c3cccc(Cl)c3)C(=O)C3CCCN32)o1 (stereo not drawn)
- outcome [1]: inactive
- outcome [2]: inactive
- potentiation [3]: 19% (active)
- potentiation [4]: 16% (active)
- outcome [5]: inactive
- outcome [6]: inactive
- outcome [7]: inactive
- outcome [8]: inactive
- outcome [9]: inactive
- outcome [10]: inactive
- outcome [11]: inactive
- outcome [12]: inactive
- outcome [13]: inactive
- outcome [14]: inactive
- potentiation [15]: 13.4% (active)
- outcome [16]: inactive
- outcome [17]: inactive

Compound: Cc1cc(NC(=O)CSCC(=O)Nc2ccc(Cl)c(C(F)(F)F)c2)no1
- outcome [1]: inactive
- outcome [2]: inactive
- outcome [3]: inactive
- outcome [4]: inactive
- inhibition [5]: 71% (active)
- outcome [6]: inactive
- outcome [7]: inactive
- outcome [8]: inactive
- outcome [9]: inactive
- outcome [10]: inactive
- outcome [11]: inactive
- outcome [12]: inactive
- outcome [13]: inactive
- inhibition [14]: 35.2% (active)
- outcome [15]: inactive
- outcome [16]: inactive
- outcome [17]: inactive

Compound: CN(C)c1ccc(C(=S)N2CCN(c3ccc([N+](=O)[O-])cc3)CC2)cc1
- outcome [1]: inactive
- outcome [2]: inactive
- outcome [3]: inactive
- outcome [4]: inactive
- outcome [5]: inactive
- outcome [6]: inactive
- outcome [7]: inactive
- outcome [8]: inactive
- outcome [9]: inactive
- outcome [10]: inactive
- outcome [11]: inactive
- outcome [12]: inactive
- outcome [13]: inactive
- outcome [14]: inactive
- potentiation [15]: 8.7% (active)
- outcome [16]: inactive
- outcome [17]: inactive

Compound: CCCn1c(=O)c2sccc2n2c(CCCC(=O)NC3CCN(Cc4ccccc4)CC3)nnc12
- outcome [1]: inactive
- outcome [2]: inactive
- outcome [3]: inactive
- potentiation [4]: 7% (active)
- outcome [5]: inactive
- outcome [6]: inactive
- outcome [7]: inactive
- outcome [8]: inactive
- outcome [9]: inactive
- outcome [10]: inactive
- outcome [11]: inactive
- outcome [12]: inactive
- outcome [13]: inactive
- outcome [14]: inactive
- potentiation [15]: 7.99% (active)
- outcome [16]: inactive
- outcome [17]: inactive

Compound: COc1ccc(C2CC(=O)c3cnc(N4CCN(Cc5ccccc5)CC4)nc3C2)cc1 (stereo not drawn)
- outcome [1]: inactive
- outcome [2]: inactive
- outcome [3]: inactive
- outcome [4]: inactive
- outcome [5]: inactive
- outcome [6]: inactive
- outcome [7]: inactive
- outcome [8]: inactive
- outcome [9]: inactive
- outcome [10]: inactive
- outcome [11]: inactive
- outcome [12]: inactive
- outcome [13]: inactive
- outcome [14]: inactive
- potentiation [15]: 14.7% (active)
- outcome [16]: inactive
- outcome [17]: inactive

Compound: CCN(CC)CCOCCOc1ccc(Cl)c2ccccc12
- outcome [1]: inactive
- outcome [2]: inactive
- outcome [3]: inactive
- outcome [4]: inactive
- outcome [5]: inactive
- outcome [6]: inactive
- outcome [7]: inactive
- outcome [8]: inactive
- outcome [9]: inactive
- outcome [10]: inactive
- outcome [11]: inactive
- outcome [12]: inactive
- outcome [13]: inactive
- outcome [14]: inactive
- potentiation [15]: 11% (active)
- outcome [16]: inactive
- outcome [17]: inactive

Compound: CCCCN1C(=O)C(=O)N(CC(=O)Nc2cc(OCC)c(N3CCOCC3)cc2OCC)C1=O
- outcome [1]: inactive
- outcome [2]: inactive
- outcome [3]: inactive
- outcome [4]: inactive
- outcome [5]: inactive
- outcome [6]: inactive
- outcome [7]: inactive
- outcome [8]: inactive
- outcome [9]: inactive
- outcome [10]: inactive
- outcome [11]: inactive
- outcome [12]: inactive
- outcome [13]: inactive
- outcome [14]: inactive
- outcome [15]: inactive
- outcome [16]: inactive
- outcome [17]: inactive

Compound: CC1CN(c2nc3c(c(=O)n(Cc4ccc(Cl)c(Cl)c4)c(=O)n3C)n2C)CC(C)O1 (stereo not drawn)
- outcome [1]: inactive
- outcome [2]: inactive
- outcome [3]: inactive
- potentiation [4]: 13% (active)
- outcome [5]: inactive
- outcome [6]: inactive
- outcome [7]: inactive
- outcome [8]: inactive
- outcome [9]: inactive
- outcome [10]: inactive
- outcome [11]: inactive
- outcome [12]: inactive
- outcome [13]: inactive
- outcome [14]: inactive
- potentiation [15]: 26.4% (active)
- outcome [16]: inactive
- outcome [17]: inactive

Compound: CSc1ncccc1C(=O)OCC(=O)N(CC(C)C)c1c(N)n(Cc2ccccc2)c(=O)[nH]c1=O
- outcome [1]: inactive
- outcome [2]: inactive
- outcome [3]: inactive
- outcome [4]: inactive
- outcome [5]: inactive
- outcome [6]: inactive
- outcome [7]: inactive
- outcome [8]: inactive
- outcome [9]: inactive
- outcome [10]: inactive
- outcome [11]: inactive
- outcome [12]: inactive
- outcome [13]: inactive
- outcome [14]: inactive
- outcome [15]: inactive
- outcome [16]: inactive
- outcome [17]: inactive

Compound: COc1ccccc1C1/C(=C(\O)c2ccc3c(c2)OCCO3)C(=O)C(=O)N1Cc1cccnc1 (stereo not drawn)
- outcome [1]: inactive
- outcome [2]: inactive
- outcome [3]: inactive
- outcome [4]: inactive
- inhibition [5]: 82% (active)
- inhibition [6]: 63% (active)
- outcome [7]: inactive
- outcome [8]: inactive
- outcome [9]: inactive
- outcome [10]: inactive
- outcome [11]: inactive
- outcome [12]: inactive
- outcome [13]: inactive
- inhibition [14]: 41.7% (active)
- outcome [15]: inactive
- outcome [16]: inactive
- outcome [17]: inactive

Compound: CCN1CCN(c2nc(N)c([N+](=O)[O-])c(Nc3ccc(C)cc3)n2)CC1
- outcome [1]: inactive
- outcome [2]: inactive
- potentiation [3]: 22% (active)
- potentiation [4]: 13% (active)
- outcome [5]: inactive
- outcome [6]: inactive
- outcome [7]: inactive
- outcome [8]: inactive
- outcome [9]: inactive
- outcome [10]: inactive
- outcome [11]: inactive
- outcome [12]: inactive
- outcome [13]: inactive
- outcome [14]: inactive
- potentiation [15]: 24.9% (active)
- outcome [16]: inactive
- outcome [17]: inactive

Compound: CCC(CC)c1nnc(NC(=O)c2c(C)nn(Cc3ccccc3Cl)c2C)s1
- outcome [1]: inactive
- outcome [2]: inactive
- outcome [3]: inactive
- outcome [4]: inactive
- outcome [5]: inactive
- outcome [6]: inactive
- outcome [7]: inactive
- outcome [8]: inactive
- outcome [9]: inactive
- outcome [10]: inactive
- outcome [11]: inactive
- outcome [12]: inactive
- outcome [13]: inactive
- outcome [14]: inactive
- potentiation [15]: 36.2% (active)
- outcome [16]: inactive
- outcome [17]: inactive
